This passage reports Potency results from PubChem BioAssay (NCATS).

Each structure is given as a SMILES string. Results filed as inconclusive are left out. Entries that show only a call come without a potency. Active and inactive are the calls of the source. Calls come from the whole dose curve; as a rule, active = well fitted cell-killing curve with a large enough effect; inconclusive = small, poorly fitted or top-dose-only effect, or effect the other way; inactive = no such curve, though single readings can be large or run the other way.
Potency is the fitted concentration of half-maximal effect.

The test can be described thus: Quantitative High-Throughput drug screen in 47 multiple myeloma cell lines against the NCATS MIPE library collection: KMS27_JCRB cell viability assay (AID 1918970). Note: nearly all actives have a fitted effect of over 30% in size. Conditions: KMS27 myeloma cells, CellTiter-Glo ATP viability, 48 h; series mostly up to 45.8 µM. An excerpt: PI: Beverly A. Mock Ph.D.
Laboratory of Cancer Biology and Genetics,
Center for Cancer Research, National Cancer Institute,
National Institute of Health, Bethesda, Maryland
Drug resistance and disease progression are common in multiple myeloma (MM) patients, underscoring the need for new therapeutic combinations. […] We hypothesized that effective combinations would reduce MYC expression and enhance p16 activity. […] These preclinical data identify potentially useful drug combinations for evaluation in drug-resistant MM and reveal potential mechanisms of combined drug sensitivity.
Described herein is the primary MIPE qHTS used to cherrypick compounds. Validated compounds were then further tested for potential synergistic activiy.
[1] Peat TJ, Gaikwad SM, Dubois W, Gyabaah-Kessie N, Zhang S, Gorjifard S, Phyo Z, Andres M, Hughitt VK, Simpson RM, Miller MA, Girvin AT, Taylor A, Williams D, D'Antonio N, Zhang Y, Rajagopalan A, Flietner E, Wilson K, Zhang X, Shinn P, Klumpp-Thomas C, McKnight C, Itkin Z, Chen L, Kazandijian D, Zhang J, Michalowski AM, Simmons JK, Keats J, Thomas CJ, Mock BA. Drug combinations identified by high-throughput screening promote cell cycle transition and upregulate Smad pathways in myeloma. […] Epub 2023 Jun 24. PMID: 37356470; PMCID: PMC10408729.
SEQUENCE No. (e.g., 1, 2, 3, etc.); […] (e.g., Cells, Incubation, Reagent, etc.); VALUE and DESCRIPTION.
1; Cells; 5 uL; white, solid bottom 1536-well Greiner assay plate.
2; Compounds; 23 nL; Kalypsis pin tool (Wako USA) equipped with a 1536-well pin head to transfer to the assay plates.
3; Incubation; 48 hours; 37C incubation.
4; Reagent;5uL; CellTiter Glo (Promega).
5; Detector; 425V; Luminescence; Viewlux PerkinElmer.
NOTES (numbers refer to Sequence numbers above)
1. The cell-based screening methods employed in this study were like those previously published. Briefly, the corresponding myeloma cell lines were screened in 1,536-well plates with 500 cells, 5-uL per well for inhibition of cell viability (assessed by measuring ATP levels with CellTiterGlo).
2. NCATS MIPE 4.0 library of approved and investigational drugs were added using the Kalypsis pin tool. Wells treated with DMSO only for 100% viability and media only wells for 0% viability were used as controls.
3. The assay plates were covered and incubated for 48 hours in a 37C, 5% CO2 incubator with controlled humidity.
4. After 48 hours, CellTilter-GloTM luminescent substrate mix (Promega) reagent was added to the assay plate and plates we incubated for 5 min at room temperature.
5. Signal was measured as median relative luminescence units on a ViewLux (PerkinElmer) multiplate reader.
[1] Heske CM, Davis MI, Baumgart JT, Wilson K, Gormally MV, Chen L, Zhang X, Ceribelli M, Duveau DY, Guha R, Ferrer M, Arnaldez FI, Ji J, Tran HL, Zhang Y, Mendoza A, Helman LJ, Thomas CJ. Matrix Screen Identifies Synergistic Combination of PARP Inhibitors and Nicotinamide Phosphoribosyltransferase (NAMPT) Inhibitors in Ewing Sarcoma. Clin Cancer Res. 2017 Dec 1;23(23):7301-7311. doi: 10.1158/1078-0432.CCR-17-1121. Epub 2017 Sep 12. PMID: 28899971; PMCID: PMC6636827.
Regarding `Cn1cnc2c(F)c(Nc3ccc(Br)cc3Cl)c(C(=O)NOCCO)cc21`, the Potency is 0.469 µM (active).

Turning to `Nc1ncnc2nc(-c3ccc(N4CCOCC4)nc3)cc(-c3cccc(Br)c3)c12`, the Potency entry was “inactive”.

`CCOC(=O)C1=C[C@]2(CC)CCCN3CCc4c(n1c1ccccc41)[C@@H]32`: the Potency was 23.5 µM (active).

`NC(=O)c1cnccn1`: the Potency result was “inactive”.

In the case of `Cc1ccc(NC(=O)c2cccc(C(C)(C)C#N)c2)cc1Nc1ccc2ncn(C)c(=O)c2c1`, the Potency is 1.05 µM (active). Consider `CC[C@@H](C)[C@H](NC(=O)[C@H](CC1CCCCC1)NC(=O)c1ccno1)C(=O)N1CCC2(CCc3ccccc32)CC1`, for which the Potency result was “inactive”.

Consider `NC(=O)c1ccc(-c2nc(-c3ccc4c(c3)OCO4)c(-c3ccccn3)[nH]2)cc1`, for which the Potency result was “inactive”. Then `Cc1cc2c(C(C)C)c(O)c(O)c(C=O)c2c(O)c1-c1c(C)cc2c(C(C)C)c(O)c(O)c(C=O)c2c1O`, with 6.62 µM (active); and `CO[C@@H]1[C@H](N(C)C(=O)c2ccccc2)C[C@H]2O[C@]1(C)n1c3ccccc3c3c4c(c5c6ccccc6n2c5c31)C(=O)NC4`, with 1.32 µM (active); and `Cc1c(CN2CCN(C(=O)C(C)C)CC2)sc2c(N3CCOCC3)nc(-c3cnc(N)nc3)nc12`, with 0.0187 µM (active).

For `Cc1cc(-c2ccc(CC(=O)Nc3ccc(-c4cccnc4)cc3)cc2)ccn1`, the Potency was 16.6 µM (active). Then `CCCC(CCC)C(=O)O`, with “inactive”; and `Cc1cccc(-c2[nH]c(C(C)(C)C)nc2-c2ccc3nccnc3c2)n1`, with 2.96 µM (active). The value for `Cn1c(=O)c(F)c(Nc2ccc(I)cc2F)c2c(=O)n(C[C@@H](O)CO)cnc21` was 1.87 µM (active).

For the compound `COc1ccccc1[C@H](c1cccc2ccccc12)[C@@](C)(C#N)C(=O)N1CCC(c2cccc(C(F)(F)F)c2)CC1`, the Potency is 3.32 µM (active). The value for `Cc1cccc(-c2nn(C(=S)Nc3ccccc3)cc2-c2ccnc3ccccc23)n1` was “inactive”; that for `O=C(O)[C@@H](c1ccc(OCc2ccc3ccccc3n2)cc1)C1CCCC1` was “inactive”; that for `COc1ccccc1-c1cccc(-c2c(O)c3cc(C#N)c(Cl)cc3[nH]c2=O)c1` was 42.9 µM (active).

With `c1ccc(-c2nn3c(c2-c2ccnc4cc(OCCN5CCOCC5)ccc24)CCC3)nc1`, the Potency result is “inactive”. Regarding `N=c1nc(N2CCCCC2)cc(N)n1O`, the Potency entry was “inactive”. On to `Cc1cnc(NC(=O)C2=C(O)c3ccccc3S(=O)(=O)N2C)s1`, for which the Potency entry was “inactive”.

With `C[C@@H]1CN(Cc2ccc(F)cc2)[C@@H](C)CN1C(=O)c1cc2c(C(=O)C(=O)N(C)C)cn(C)c2cc1Cl`, the Potency was 14.8 µM (active).

For the compound `CCOc1ccc(Cc2cc([C@@H]3O[C@H](CO)[C@@H](O)[C@H](O)[C@@H]3O)ccc2Cl)cc1`, the Potency was 16.6 µM (active). As to `CNC[C@H](O)c1cccc(O)c1`, the Potency result was “inactive”. The value for `CC(C=CC1=C(C)CCCC1(C)C)=CC=CC(C)=CC(=O)O` was 3.72 µM (active). The value for `COc1cc(F)c(F)c(Nc2ccc(I)cc2F)c1NS(=O)(=O)C1(C[C@H](O)CO)CC1` was 16.6 µM (active); that for `NS(=O)(=O)c1cc2c(cc1Cl)NC=NS2(=O)=O` was “inactive”; that for `N[C@@H]1CONC1=O` was “inactive”. Then `Nc1nc2[nH]cc(CCc3ccc(C(=O)N[C@@H](CCC(=O)O)C(=O)O)cc3)c2c(=O)[nH]1`, with 18.7 µM (active); and `C#Cc1cccc(Nc2ncnc3cc(OCCOC)c(OCCOC)cc23)c1`, with 5.26 µM (active). As to `O=C1CCc2cc(OCCCCc3nnnn3C3CCCCC3)ccc2N1`, the Potency result was “inactive”. On to `O=C(O)CCc1ccc(NCc2cccc(Oc3ccccc3)c2)cc1`, for which the Potency result is “inactive”.

With `CC(c1cc2ccccc2s1)N(O)C(N)=O` (stereo not given), the Potency entry was “inactive”. The value for `OC(CCN1CCCCC1)(c1ccccc1)C1CC2C=CC1C2` (stereo not given) was “inactive”; that for `c1ccc([C@H]2CN3CCSC3=N2)cc1` was “inactive”; that for `CC(C)OC(=O)C1=CN(C(=O)c2ccc(F)c(F)c2)CC(C)(C)c2c1[nH]c1ccccc21` was “inactive”. Then `COc1ccc(CC2=NN3C([C@@H](CCc4ccccc4)[C@@H](C)O)=NC(C)C3C(=O)N2)cc1OC` (stereo not given in full), with “inactive”; and `OCCn1cc(-c2cnc3nnn(Cc4ccc5ncccc5c4)c3n2)cn1`, with “inactive”. Then `S=C(NCc1ccc2c(c1)OCO2)N1CCN(c2ncnc3c2oc2ccccc23)CC1`, with 4.29 µM (active); and `CN[C@@H](C)C(=O)N[C@H]1CCCC[C@H]2CC[C@@H](C(=O)N[C@@H](c3ccccc3)c3cn(CCCCc4ccc(CCCCn5cc([C@@H](NC(=O)[C@@H]6CC[C@@H]7CCCC[C@H](NC(=O)[C@H](C)NC)C(=O)N76)c6ccccc6)nn5)cc4)nn3)N2C1=O`, with 18.7 µM (active).
